Data reported in ChEMBL document CHEMBL4513216, “Probing the Open Global Health Chemical Diversity Library for Multistage-Active Starting Points for Next-Generation Antimalarials” (ACS Infect Dis, 2020).
Hit rate of the full screen: of about 69,000 compounds, about 8,600 (12%) showed an effect of 50% or more. What follows is part of a selection rich in strong results, with near analogues and random picks from the rest.

tested on: Plasmodium berghei; test: Screen against P. berghei liver stage (PbLuc), transformed with Luciferase, at 10uM; type: functional, HepG2; conditions: tested at 10 uM

First: CCOc1ccc(Br)cc1-c1cc(N)[nH]n1
Second: CC[C@@H](c1ccccc1)n1c(CN)n[nH]c1=O
The INHIBITION of the first is lower: -21.3% for the first, 4.48% for the second.

Going from `CC(C)C(=O)N1CCCC2(CCCN2CC2CCCC2)C1` (centres undefined) to `COc1cccc(CN2CCCC3(CCN(C(=O)N4CCCC4)C3)C2)c1` (centres undefined), the INHIBITION rises from -26.5% to 8.74%.

First: O=C(Cc1c[nH]c2ccccc12)N1CCC(Nc2cccnc2)CC1
Second: O=C(Cn1cccn1)NCC1CCN(Cc2cc3ccccc3[nH]2)C1 (centres undefined)
The INHIBITION of the first is lower: -12.2% for the first, 9.79% for the second.

First: O=C(NCCOc1ccc(Cl)cn1)Nc1cccnc1
Second: CCOc1ccc(CN(C)C(=O)c2nc(N3CCCC3)ncc2Cl)cc1
The INHIBITION of the first is lower: -24.7% for the first, 24.8% for the second.

First: CC1(C(=O)N2CCOCC2)CN(Cc2cccnc2)CCO1 (centres undefined)
Second: COc1cccc(CN2CCCC3(CCN(C(=O)[C@H]4CCCO4)C3)C2)c1 (some centres undefined)
The INHIBITION of the first is lower: 2.71% for the first, 13.2% for the second.

First: CCC(O)CN(Cc1cccc(C(=O)N(C)C)c1)c1ccccc1 (centres undefined)
Second: CC(O)CN(Cc1cccc(C(=O)N(C)C)c1)c1ccccc1 (centres undefined)
The INHIBITION of the first is lower: 2.93% for the first, 60.5% for the second.

First: CC(O)CN(Cc1cccc(C(N)=O)c1)c1ccccc1 (centres undefined)
Second: O=C(Cn1cccn1)NCC1CCCN(Cc2ccccc2)C1 (centres undefined)
The INHIBITION of the first is higher: 28.9% for the first, 13.7% for the second.

First: CC(O)(CNc1ccc(Cl)c(C#N)n1)c1ccccc1 (centres undefined)
Second: CC(C)C(C)N(Cc1ccccn1)Cc1ccco1 (centres undefined)
The INHIBITION of the first is lower: -25% for the first, 16.3% for the second.

Going from `CC(C)c1nnc2n1CCN(CCS(=O)(=O)c1ccccc1)C2` to `c1cncc(-c2noc(CN3CCn4c(nnc4C4CC4)C3)n2)c1`, the INHIBITION rises from 4.71% to 15.66%.

Going from `COCC1CC2(CCN(C(N)=O)CC2)CN1Cc1csc(C)n1` (centres undefined) to `COCC1CC2(CCN(C(C)=O)CC2)CN1Cc1csc(C)n1` (centres undefined), the INHIBITION rises from 41% to 79.6%.

Compared with `COCC1CC2(CCN(Cc3nccs3)CC2)CN1Cc1ccccn1` (centres undefined), `COCC1CC2(CCN(Cc3ccoc3)CC2)CN1Cc1ccccn1` (centres undefined) is lower in INHIBITION: 71.1% for the first, 48.4% for the second.

Going from `CCN1CCC2(CC1)CC(COC)N(Cc1csc(C)n1)C2` (centres undefined) to `COCC1CC2(CCN(CC3CC3)CC2)CN1Cc1ccccn1` (centres undefined), the INHIBITION rises from 8.85% to 13.1%.

First: Cc1cc(C)n(CC2CCCN2CC(=O)N(C)Cc2ccco2)n1 (centres undefined)
Second: Cc1cc(CN2CCCC(CNC(=O)Cn3cccn3)C2)oc1C (centres undefined)
The INHIBITION of the first is lower: 4.71% for the first, 57.6% for the second.

First: Cc1nnc(-c2cccc(C#N)c2)n1C1CCN(C2CC2)C1=O (centres undefined)
Second: CN1CC(=O)N(c2ccccc2)CC12CCN(C(=O)CC1CC1)C2 (centres undefined)
The INHIBITION of the first is lower: -25.7% for the first, 4.68% for the second.

Compared with `CCN1CCCC(CNC(=O)CCc2ccc(OC)c(F)c2)C1` (centres undefined), `CCCC(=O)NCC1CCCN(Cc2cc(C)c(C)o2)C1` (centres undefined) is higher in INHIBITION: 11.5% for the first, 54.4% for the second.

First: O=C(Cn1cc(I)cn1)NCC1CCC1
Second: O=C(Cn1cc(-n2cccc2)cn1)NCC1CCC1
The INHIBITION of the first is lower: 27.5% for the first, 55.6% for the second.

Compared with `O=C(Cn1cc(-n2cccc2)cn1)NCC(F)(F)F`, `COc1cccc2ccn(CC(=O)NCCC(C)C)c12` is higher in INHIBITION: 6.83% for the first, 9.04% for the second.

First: Cc1cc(CN2CCC(CNC(=O)CN3CCCCCC3)C2)[nH]n1 (centres undefined)
Second: Cn1cccc1C(=O)N1CCCC2(CCN(CCN3CCCC3)C2=O)C1 (centres undefined)
The INHIBITION of the first is higher: 10.7% for the first, -14.9% for the second.

Going from `CO[C@@H]1CN(c2ccccc2)S(=O)(=O)[C@@]12CCN(C)C2` to `COc1cccc(CN2CCCC3(CCN(C(=O)c4ccco4)C3)C2)c1` (centres undefined), the INHIBITION rises from 32.1% to 69.1%.

Compared with `COCCCNC(=O)C(C)n1cc(Br)cn1` (centres undefined), `CC(=O)N1CCCC(c2ccc(Br)cn2)C1` (centres undefined) is higher in INHIBITION: -33.2% for the first, 29.2% for the second.

Going from `O=C(NCc1ccco1)[C@H]1COC[C@H]2CN(Cc3ccccn3)C[C@H]21` to `CN(C)C(CNC(=O)c1nc(N2CCCC2)ncc1Cl)c1ccco1` (centres undefined), the INHIBITION rises from 15.9% to 26%.

First: Cc1noc(C)c1CN(C)C(=O)c1nc(N2CCCC2)ncc1Cl
Second: O=C(c1ccoc1)N1CCC2(CCCN(c3ncc(F)cn3)C2)C1 (centres undefined)
The INHIBITION of the first is higher: 61.9% for the first, 53% for the second.

First: CCc1ccc(CN(Cc2ccco2)C(C)C(C)C)nc1 (centres undefined)
Second: COCc1ncc(CN(Cc2ccco2)C(C)C(C)C)cn1 (centres undefined)
The INHIBITION of the first is higher: 60.7% for the first, 20.9% for the second.

Compared with `O=C(c1ccco1)N1CCCC2(CCN(c3nncs3)C2)C1` (centres undefined), `O=C(c1ccco1)N1CCCC2(C1)CN(c1nncs1)CCO2` (centres undefined) is lower in INHIBITION: 56.6% for the first, 45.7% for the second.

First: Cc1occc1C(=O)N1CCCC2(CCN(CCN3CCCC3)C2=O)C1 (centres undefined)
Second: O=C(c1ccco1)N1CCCC2(CCN(CCN3CCCC3)C2=O)C1 (centres undefined)
The INHIBITION of the first is lower: 23.5% for the first, 58.5% for the second.

Compared with `O=C(c1ccoc1)N1CCC2(C1)CN(c1ncc(F)cn1)C2`, `O=C(c1ccncc1)N1CCC2(CCCN(c3ncc(F)cn3)C2)C1` (centres undefined) is higher in INHIBITION: -0.813% for the first, 40.3% for the second.

Going from `CC(=O)N1CCCC2(CCN(c3nncs3)C2)C1` (centres undefined) to `CC(C)(C)c1nnc2n1C(C(=O)N1CCOCC1)CC2` (centres undefined), the INHIBITION falls from 7.7% to -3.93%.
